About 83,000 compounds went through this panel and 20% of them were active in at least one assay; those are over-represented in the sample as a whole.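 The test compound was applied at a single concentration to cells in 96-well plates for 48 hours, and percent growth was recorded.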 Active and inactive are the calls of the source. The calls were made as follows: active = growth percent below 10; inactive = the rest.
system: HCT-15 colon; assay: NCI-60 one-dose screen, 48 h (100 = growth as untreated, 0 = no growth, -100 = all killed); conditions: 10 µM unless noted

| SMILES | growth |
| --- | --- |
| N#Cc1cccc(CN2CCC3=C(C2)C(=O)N(Cc2ccc(Cl)cc2)C2=NCCN23)c1 | 17.3% (inactive) |
| COc1ccc(Oc2ccc(/C=N/NC(=O)CSc3nc4ccccc4c(=O)n3-c3ccc(Cl)cc3)cc2)cc1 | 56% (inactive) |
| O=C(NNc1nc2cc(F)c(F)cc2n2c(CN3CC4CNCC4C3)ccc12)c1ncccn1 (stereo unspecified) | 19.8% (inactive) |
| COc1cc(/C=C2\C(=O)Nc3cc(Cl)ccc32)ccc1OCc1ccc(F)cc1 | 89% (inactive) |
| C#CCOc1ccc(/C=N\Nc2nc(-c3ccc(C)cc3)cs2)cc1OC | 86.1% (inactive) |
| C=CCOc1cccc(/C=C2\SC(=S)N(C3CC(=O)N(c4ccc(Br)cc4)C3=O)C2=O)c1 (stereo unspecified) | 97.5% (inactive) |
| COc1ccc(S(=O)(=O)NCCCNc2nccc(-c3[nH]c(-c4ccccc4)nc3-c3ccc(Cl)c(O)c3)n2)cc1 | 93.7% (inactive) |
| CCn1c2ccccc2c2cc(-n3nncc3-c3ccccc3)ccc21 | 8.42% (active) |
| N#Cc1cccc(CN2CCC3=C(C2)C(=O)N(Cc2ccc(Cl)cc2)C2=NCCCN23)c1 | 16.6% (inactive) |
| COc1ccc(COc2ccc(/C=C3\C(=O)Nc4ccccc43)cc2OC)cc1 | 105% (inactive) |
| O=C(NNc1nc2cc(F)ccc2n2c(CN3CC4CNCC4C3)ccc12)c1cnccn1 (stereo unspecified) | 18.1% (inactive) |
| COc1ccc2[nH]cc(-c3csc4nc(-c5ccccc5)cn34)c2c1 | 11.3% (inactive) |
| COC(=O)C[Se]C(=O)Cc1c(C)n(C(=O)c2ccc(Cl)cc2)c2ccc(OC)cc12 | 11.5% (inactive) |
| CCOc1ccc(NC2=C(Cl)C(=O)c3nc(C)ccc3C2=O)cc1 | -83.2% (active) |
| COc1cccc(/C=C(/C)c2ccc3cccc(OC)c3[o+]2)c1O | 98% (inactive) |
| NC(N)=Nc1ccc(Oc2cccc(NC(N)=Nc3ccc(Cl)c(C(F)(F)F)c3)c2)cc1 | 84.3% (inactive) |
| COc1ccc(CCOc2cc3c(cc2OC)CCN(C(=O)NCc2cocn2)C3c2ccc(C)cc2C)cc1 (stereo unspecified) | 5.53% (active) |
| O=C1C(c2ccccc2)=C(N2CCc3ccccc32)OC1(Cl)Cl | 21.1% (inactive) |
| O=C(NNc1nc2cc(F)ccc2n2c(CN3CCCC3)ccc12)c1cnccn1 | 23% (inactive) |

| SMILES | growth |
| --- | --- |
| O=C(NNc1nc2cc(F)cc(F)c2n2cccc12)c1cnccn1 | 24.8% (inactive) |
| O=C(O)c1ccc(-n2cc(CNc3cc(F)c(F)c(F)c3)c(-c3ccc(F)cc3)n2)cc1 | 68.1% (inactive) |
| COc1ccc(NC2=C(Cl)C(=O)c3nc(C)ccc3C2=O)cc1OC | 82.3% (inactive) |
| O=C(NNc1nc2cc(F)c(F)cc2n2c(CN3CC4CNCC4C3)ccc12)c1cnccn1 (stereo unspecified) | 23% (inactive) |
| C[C@H](CCC(=O)NCc1ccc(C(=O)Nc2ccccc2N)cc1)[C@H]1CC[C@H]2[C@@H]3[C@@H](O)C[C@@H]4C[C@H](O)CC[C@]4(C)[C@H]3CC[C@]12C | 88.3% (inactive) |
| CC(=O)c1cc(C(=O)c2ccc(Br)cc2)n2cc(C)cc(C)c12 | 74.6% (inactive) |
| NC(=O)c1cccc(-n2ccc3cc(NC(=O)Nc4ccc(N5CCOCC5)c(C(F)(F)F)c4)ccc32)n1 | 10.4% (inactive) |
| COc1ccc2c(c1)c(CC(=O)[Se]CC(=O)O)c(C)n2C(=O)c1ccc(Cl)cc1 | 93% (inactive) |
| CN(C)CCNC(=O)c1ccc(-c2nc3ccc4[nH]ncc4c3c3c2COCC3)cc1 | 84.7% (inactive) |
| COc1ccc2c(c1)c(CC(=O)[Se]CCC#N)c(C)n2C(=O)c1ccc(Cl)cc1 | -64.7% (active) |
| CN1CCN(Cc2ccc(NC(=O)c3cncc(C#Cc4cnc5ccc(OCC(C)(C)O)nn45)c3)cc2C(F)(F)F)CC1 | -39.2% (active) |
| CNC(=O)c1cc(N2CCc3cc(NC(=O)Nc4ccc(Cl)c(C(F)(F)F)c4)ccc32)ccn1 | 28% (inactive) |
| O=C(CSc1nc2ccccc2c(=O)n1-c1ccc(Cl)cc1)N/N=C/c1ccc(N2CCCCC2)cc1 | 67.8% (inactive) |
| CCOc1ccc(C(=O)Nc2ncc(Cc3ccc(F)cc3)s2)cc1 | 14.7% (inactive) |
| Cc1c(Cl)cccc1S(=O)(=O)Nc1ccc2c(c1)C(=O)N(C1CCC(=O)NC1=O)C2=O (stereo unspecified) | 24% (inactive) |
| CC/C(=C/c1cc(OC)ccc1O)c1ccc2cc(OC)ccc2[o+]1 | 23.9% (inactive) |
| COc1c(N2CC3CCCNC3C2)c(F)cc2c(=O)c(C(=O)N/N=C/c3ccc4c(c3)OCO4)cn(C3CC3)c12 (stereo unspecified) | 3.7% (active) |
| CN1CCN(Cc2ccc(NC(=O)c3cncc(C#Cc4cnc5ccc(OCC6(C)COC6)nn45)c3)cc2C(F)(F)F)CC1 | -78.6% (active) |
| O=C(NNc1nc2cc(F)c(F)cc2n2cccc12)c1cnccn1 | 13.9% (inactive) |

system: HT29 colon; assay: as above; conditions: 10 µM unless noted

| SMILES | growth |
| --- | --- |
| N#Cc1cccc(CN2CCC3=C(C2)C(=O)N(Cc2ccc(Cl)cc2)C2=NCCN23)c1 | 30.8% (inactive) |
| COc1ccc(Oc2ccc(/C=N/NC(=O)CSc3nc4ccccc4c(=O)n3-c3ccc(Cl)cc3)cc2)cc1 | 16.1% (inactive) |
| O=C(NNc1nc2cc(F)c(F)cc2n2c(CN3CC4CNCC4C3)ccc12)c1ncccn1 (stereo unspecified) | 23.5% (inactive) |
| COc1cc(/C=C2\C(=O)Nc3cc(Cl)ccc32)ccc1OCc1ccc(F)cc1 | 105% (inactive) |
| C#CCOc1ccc(/C=N\Nc2nc(-c3ccc(C)cc3)cs2)cc1OC | 88.2% (inactive) |
| C=CCOc1cccc(/C=C2\SC(=S)N(C3CC(=O)N(c4ccc(Br)cc4)C3=O)C2=O)c1 (stereo unspecified) | 115% (inactive) |
| COc1ccc(S(=O)(=O)NCCCNc2nccc(-c3[nH]c(-c4ccccc4)nc3-c3ccc(Cl)c(O)c3)n2)cc1 | 73.8% (inactive) |
| CCn1c2ccccc2c2cc(-n3nncc3-c3ccccc3)ccc21 | 2.01% (active) |
| N#Cc1cccc(CN2CCC3=C(C2)C(=O)N(Cc2ccc(Cl)cc2)C2=NCCCN23)c1 | 28% (inactive) |
| COc1ccc(COc2ccc(/C=C3\C(=O)Nc4ccccc43)cc2OC)cc1 | 108% (inactive) |
| O=C(NNc1nc2cc(F)ccc2n2c(CN3CC4CNCC4C3)ccc12)c1cnccn1 (stereo unspecified) | 29.2% (inactive) |
| COc1ccc2[nH]cc(-c3csc4nc(-c5ccccc5)cn34)c2c1 | -8.92% (active) |
| COC(=O)C[Se]C(=O)Cc1c(C)n(C(=O)c2ccc(Cl)cc2)c2ccc(OC)cc12 | 9.65% (active) |
| CCOc1ccc(NC2=C(Cl)C(=O)c3nc(C)ccc3C2=O)cc1 | 15.9% (inactive) |
| COc1cccc(/C=C(/C)c2ccc3cccc(OC)c3[o+]2)c1O | 114% (inactive) |
| NC(N)=Nc1ccc(Oc2cccc(NC(N)=Nc3ccc(Cl)c(C(F)(F)F)c3)c2)cc1 | 46.7% (inactive) |
| COc1ccc(CCOc2cc3c(cc2OC)CCN(C(=O)NCc2cocn2)C3c2ccc(C)cc2C)cc1 (stereo unspecified) | -2.64% (active) |
| O=C1C(c2ccccc2)=C(N2CCc3ccccc32)OC1(Cl)Cl | 37.4% (inactive) |
| O=C(NNc1nc2cc(F)ccc2n2c(CN3CCCC3)ccc12)c1cnccn1 | 24% (inactive) |

| SMILES | growth |
| --- | --- |
| O=C(NNc1nc2cc(F)cc(F)c2n2cccc12)c1cnccn1 | 26.2% (inactive) |
| O=C(O)c1ccc(-n2cc(CNc3cc(F)c(F)c(F)c3)c(-c3ccc(F)cc3)n2)cc1 | 108% (inactive) |
| COc1ccc(NC2=C(Cl)C(=O)c3nc(C)ccc3C2=O)cc1OC | 110% (inactive) |
| O=C(NNc1nc2cc(F)c(F)cc2n2c(CN3CC4CNCC4C3)ccc12)c1cnccn1 (stereo unspecified) | 26.3% (inactive) |
| C[C@H](CCC(=O)NCc1ccc(C(=O)Nc2ccccc2N)cc1)[C@H]1CC[C@H]2[C@@H]3[C@@H](O)C[C@@H]4C[C@H](O)CC[C@]4(C)[C@H]3CC[C@]12C | 48.1% (inactive) |
| CC(=O)c1cc(C(=O)c2ccc(Br)cc2)n2cc(C)cc(C)c12 | 94.9% (inactive) |
| NC(=O)c1cccc(-n2ccc3cc(NC(=O)Nc4ccc(N5CCOCC5)c(C(F)(F)F)c4)ccc32)n1 | 4.89% (active) |
| COc1ccc2c(c1)c(CC(=O)[Se]CC(=O)O)c(C)n2C(=O)c1ccc(Cl)cc1 | 75.5% (inactive) |
| CN(C)CCNC(=O)c1ccc(-c2nc3ccc4[nH]ncc4c3c3c2COCC3)cc1 | 16.7% (inactive) |
| COc1ccc2c(c1)c(CC(=O)[Se]CCC#N)c(C)n2C(=O)c1ccc(Cl)cc1 | -31.2% (active) |
| CN1CCN(Cc2ccc(NC(=O)c3cncc(C#Cc4cnc5ccc(OCC(C)(C)O)nn45)c3)cc2C(F)(F)F)CC1 | -22.7% (active) |
| CNC(=O)c1cc(N2CCc3cc(NC(=O)Nc4ccc(Cl)c(C(F)(F)F)c4)ccc32)ccn1 | 61.2% (inactive) |
| O=C(CSc1nc2ccccc2c(=O)n1-c1ccc(Cl)cc1)N/N=C/c1ccc(N2CCCCC2)cc1 | 60.9% (inactive) |
| CCOc1ccc(C(=O)Nc2ncc(Cc3ccc(F)cc3)s2)cc1 | -18.2% (active) |
| Cc1c(Cl)cccc1S(=O)(=O)Nc1ccc2c(c1)C(=O)N(C1CCC(=O)NC1=O)C2=O (stereo unspecified) | 105% (inactive) |
| CC/C(=C/c1cc(OC)ccc1O)c1ccc2cc(OC)ccc2[o+]1 | 15.7% (inactive) |
| COc1c(N2CC3CCCNC3C2)c(F)cc2c(=O)c(C(=O)N/N=C/c3ccc4c(c3)OCO4)cn(C3CC3)c12 (stereo unspecified) | -19.2% (active) |
| CN1CCN(Cc2ccc(NC(=O)c3cncc(C#Cc4cnc5ccc(OCC6(C)COC6)nn45)c3)cc2C(F)(F)F)CC1 | -37.5% (active) |
| O=C(NNc1nc2cc(F)c(F)cc2n2cccc12)c1cnccn1 | 36.8% (inactive) |
